Screening results from PubChem.
Most compounds without a hit are left out; they make up all but 19% or so of the library.
TDP1 block – inhibitors of human tyrosyl-DNA phosphodiesterase TDP1; recombinant TDP1, AlphaScreen DNA substrate cleavage; Potency, µM (top dose mostly 130 µM), for the others: at the highest dose activity change, negative = inhibition, hits mostly inhibitors; 350,000 compounds, 0.28% hits; AID 485290; Q9NUW8; note: potency is the fitted concentration of half-maximal effect; nearly all actives have a fitted effect of over 40% in size
Target sequence (Q9NUW8 whole entry, looked up): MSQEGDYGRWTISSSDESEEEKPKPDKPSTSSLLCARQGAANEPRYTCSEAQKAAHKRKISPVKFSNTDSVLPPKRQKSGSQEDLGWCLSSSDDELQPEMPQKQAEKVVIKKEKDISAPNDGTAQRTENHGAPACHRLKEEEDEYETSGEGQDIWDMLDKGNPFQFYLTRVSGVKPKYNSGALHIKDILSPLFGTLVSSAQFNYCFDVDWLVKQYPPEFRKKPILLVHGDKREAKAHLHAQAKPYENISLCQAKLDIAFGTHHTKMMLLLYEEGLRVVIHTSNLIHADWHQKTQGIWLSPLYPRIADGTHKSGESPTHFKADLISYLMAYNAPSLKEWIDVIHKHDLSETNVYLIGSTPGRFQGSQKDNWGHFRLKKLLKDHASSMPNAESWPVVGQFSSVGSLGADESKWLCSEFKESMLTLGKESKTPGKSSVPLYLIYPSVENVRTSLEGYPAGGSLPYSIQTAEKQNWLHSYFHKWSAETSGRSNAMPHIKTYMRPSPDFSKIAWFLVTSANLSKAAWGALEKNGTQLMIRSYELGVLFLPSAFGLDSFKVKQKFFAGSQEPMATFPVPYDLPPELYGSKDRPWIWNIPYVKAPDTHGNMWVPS
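Tdp1 1 nM final; 15 min RT w/ cpd; substrate 15 nM, 5 min; beads 10 ug/ml, 10 min; AlphaScreen read. Neg ctrl: no enzyme.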
Giardia kill – Giardia lamblia killing. activity change, % at 7.66 µM, hits read low. Giardia lamblia trophozoite viability. AID 540267. 340,000 compounds, 0.15% hits; in the data active = activity change below about -80%; inconclusive = between about -30% and that limit;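 note: parasites exposed to compound for two days anaerobically before the ATP read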
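Giardia lamblia trophozoites (100 cells/well) were incubated with compounds for 48 h at 37 deg C under anaerobic conditions. Viability was read as ATP content by one-step luminescence after 15-30 min at room temperature.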
DT40 TDP1 no CPT – qHTS for Inhibitors of human tyrosyl-DNA phosphodiesterase 1 (TDP1): qHTS in cells in absence of CPT; AID 686978, 2013; DT40 Tdp1-/- hTDP1 cells, no CPT, ATP luminescence, 48 h; Potency, µM (top dose mostly 46.2 µM), for inactives: at the highest dose activity change, negative = growth inhibition, actives largely listed as inhibitors; 420,000 compounds, 15% hits; note: potency is the fitted concentration of half-maximal effect; nearly all actives have a fitted effect of over 55% in size
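Cells were dispensed at 400 per well, compounds added by pin tool, plates incubated ≥48 hr at 37 °C, then CellTiter-Glo added for 30 min at room temperature before luminescence reading. Line: DT40 Tdp1-/- complemented with hTDP1; camptothecin omitted.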
TDP1 cell CPT – growth inhibition of DT40 Tdp1-/-;hTDP1 cells with camptothecin (screen for TDP1 inhibitors); chicken DT40 Tdp1-/-;hTDP1 cells + 20 nM CPT, ATP luminescence, 48 h; Potency, µM (top dose mostly 46.2 µM), without a hit: at the top dose activity change, negative = growth inhibition, hits mostly inhibitors; 420,000 compounds, 12% hits; note: potency is the fitted concentration of half-maximal effect; nearly all actives have a fitted effect of over 55% in size
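Chicken DT40 Tdp1-/- cells complemented with human TDP1, 400 cells/well, exposed to compounds plus 20 nM camptothecin for at least 48 h at 37 C; viability read as ATP content by CellTiter-Glo luminescence.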
IL-1B inflam inh – blocks inflammasome-driven IL-1 beta release. activity change, % at 57.5 µM. THP-1 LPS/ATP IL-1B secretion, AlphaLISA, 16 h; stronger effect = lower value. 360,000 compounds, 4.7% hits. AID 743279; in the data active = activity change below about -50%; inconclusive = mostly about -30% to -49%
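Secreted IL-1B measured by AlphaLISA bead assay after 16 h compound exposure of THP-1 cells; compounds (final up to 57.5 uM) added 1 h before LPS (250 ng/mL) and ATP (1.25 mM) stimulation; lower signal means less secretion.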
ELG1 repair inh – ELG1-dependent DNA repair inhibition | 330,000 compounds, 2.3% hits | Potency, µM (top dose mostly 46.1 µM), inactives show at the top dose activity change, negative = inhibition, hits mostly inhibitors | HEK293T ELG1-luciferase reporter, luminescence, 16 h; DNA damage induced by 5-fluorouridine; note: potency is the fitted concentration of half-maximal effect; nearly all actives have a fitted effect of over 55% in size
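Quantitative HTS, concentration-response format. 2,000 cells/well co-treated with 5-fluorouridine and compound, 16 hr in 5% CO2 at 37 °C; ONE-Glo luminescence read after 30 min.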
The depositor's hits bear a star; u = inconclusive; x = no result given; [ ] = another dose, or the depositor's remark. Unless noted, calls come from the whole dose curve; as a rule, active = well fitted curve in the direction sought with a large enough effect; inconclusive = small, poorly fitted or top-dose-only effect, or another doubt; inactive = no such curve, though single readings can be large; an effect the other way counts as inactive or inconclusive. % is set by controls: 0 for no effect and ±100 for the full control effect.

SMILES	TDP1 block	Giardia kill	DT40 TDP1 no CPT	TDP1 cell CPT	IL-1B inflam inh	ELG1 repair inh
CCOc1cc(NC(=O)c2ccco2)c(OCC)cc1NC(=O)COc1ccccc1C	x	20	4.1µM*	4.6µM*	-10	x
COc1ccc(-c2ccc(C(=O)Nc3ccc(Cl)cc3)c3occc23)c(C)c1	x	x	u	u	-8	x
COc1ccc(N2CC(NC(=O)c3ccc(S(=O)(=O)N4CCOCC4)cc3)CC2=O)cc1 (centres undefined)	-5%	x	u	-26%	x	x
CC(=O)Nc1cc(-c2nn3c(C)nnc3s2)ccc1C	1%	14	0%	10%	13	u
CCCn1c(-c2ccc(OC)cc2)nc2nc3ccccc3nc21	-4%	-24	21µM*	23µM*	10	-16%
Cn1c(=O)c2cc(C(=O)N3CCN(c4cccc(C(F)(F)F)c4)CC3)sc2c2ccccc21	5%	x	3.7µM*	u	x	x
COC(=O)C(CC(C)C)NC(=O)c1cccs1 (centres undefined)	1%	-6	4%	-11%	-8	6%
N#C/C(=C\c1cccc([N+](=O)[O-])c1)C(=O)NCc1cccnc1	0%	-9	21µM*	21µM*	13	21µM*
CCCC(=O)Nc1nnc(SCc2cc(=O)c3ccc(C)cc3[nH]2)s1	3%	x	0.73µM*	1.5µM*	x	x
COC(=O)c1nnn(-c2ccsc2C(=O)OC)c1C(=O)OC	1%	10	7%	4%	-29	-2%
C[C@H](CO)N1C[C@H](C)[C@@H](CN(C)C(=O)Nc2ccc(C(F)(F)F)cc2)Oc2c(NC(=O)NC3CCCCC3)cccc2C1=O	1%	-19	u	-84%	u	u
CC(=O)Nc1ccc(NC(=O)C(Cc2ccccc2)NC(=O)C2CCC(C)CC2)cc1 (centres undefined)	-3%	13	-20%	-4%	-2	8%
COC(=O)c1c(-c2ccccc2)csc1NC(=O)c1ccco1	-5%	11	-18%	3%	-16	u
C=C1C2CC[C@]3(CCC4[C@@]5(C)CCC[C@@]4(CN(CCO)C5)[C@@H]3C2)[C@@H]1O (some centres undefined)	6%	x	-5%[9.04 µM]	-9%[9.04 µM]	x	x
O=[N+]([O-])c1ccc(Sc2nnnn2-c2ccccc2)nc1	1%	-3	3.7µM*	3.3µM*	-97*	u
CCCCC(=O)NC(=S)Nc1cccc(NC(=O)c2ccccc2)c1	5%	16	23µM*	u	u	u
Cc1ccc(NC(=O)C2CCN(S(=O)(=O)c3cccc4nsnc34)CC2)cc1F	-2%	x	-26%	u	x	x
Cc1ccc(N=Nc2ccc(C)cc2NC(=O)Nc2ccccc2F)cc1	8%	-23	21µM*	u	7	22%
COc1ccc(N2CCN(C(=O)CCNS(=O)(=O)c3ccc(Br)s3)CC2)cc1	7%	0	u	13µM*	-3	u
CCCCN(CCCNC(=O)c1cc(Nc2ccc(OC)cc2)nc2ccccc12)Cc1ccccc1	-2%	x	16µM*	21µM*	x	x
COc1ccc(C2(C(=O)Nc3ccc(OC)cc3OC)CCCC2)cc1	1%	8	23µM*	13µM*	19	u
CC[C@H]1CN2CCc3cc(OC)c(OC)cc3[C@H]2C[C@@H]1C[C@@H]1NCCc2cc(OC)c(OC)cc21	-3%	x	x	x	x	x
O=C(CN1CCCC1c1ccc2c(c1)OCCO2)NC(=O)Nc1ccccc1 (centres undefined)	0%[56.1 µM]	8	u	u	-15	11%
CCOC(=O)C(C)(C)N(Cc1ccc(C)cc1)S(=O)(=O)c1ccc(Cl)c([N+](=O)[O-])c1	6%	-5	13µM*	15µM*	-104*	u
OC(CBr)C[n+]1cc(Br)cc2ccccc21 (centres undefined)	x	x	8.9µM*	7.1µM*	x	x
SMILES	TDP1 block	Giardia kill	DT40 TDP1 no CPT	TDP1 cell CPT	IL-1B inflam inh	ELG1 repair inh
CCOC1(c2ccccc2)CC1C(=O)N/N=C/c1cccc([N+](=O)[O-])c1 (centres undefined)	x	22	u	u	u	-18%
CC(C)(C)N1CC(C(=O)Nc2cccc(Cl)c2Cl)CC1=O (centres undefined)	x	23	-7%	26%	-69*	-2%
Cc1nn(-c2ccccc2)c2[nH]c(=O)c(CNCCN3CCOCC3)cc12	2%	-8	3%	1%	9	20%
C#CCCc1cocc1/C=[N+](\[O-])c1ccc(C(=O)OCC)cc1	5%	15	-10%	-2%	1	u
C[C@@H](CN(C)C[C@H]1C(=O)O[C@@H]2C[C@@]3(C)CCC[C@]4(CO4)C3CC21)[C@H](O)c1ccccc1 (some centres undefined)	6%	x	2%[9.04 µM]	14%[9.04 µM]	x	x
O=C(CCCSc1nc2ccccc2c(=O)[nH]1)c1ccc(F)cc1	3%	-7	u	12µM*	0	-16%
COc1ccc(C2CCCN2CC(O)COc2ccccc2C(C)C)cc1 (centres undefined)	x	-10	13µM*	23µM*	u	-2%
Cc1ccccc1Nc1c(-c2cccs2)nc2cccc(C)n12	5%	x	13µM*	15µM*	x	x
Nc1cc(OC(=O)c2cccs2)nn1S(=O)(=O)c1ccccc1	-3%	21	-10%	-24%	-4	15%
CC1Cc2cc(S(=O)(=O)NCc3ccccc3)ccc2N1C(=O)C1CCC1 (centres undefined)	2%	-11	7.3µM*	21µM*	1	-17%
CCOC(=O)C1CCC(CN(Cc2ccc(Cl)cc2)S(=O)(=O)c2cccc(Cl)c2C)CC1 (centres undefined)	-3%	x	18µM*	23µM*	x	x
CNC(=S)N1CCC(Cc2ccccc2)CC1	5%	10	-3%	-1%	-5	13%
Cc1ccn(CC(=O)N2CCCC(N3CCN(Cc4ccc5c(c4)OCO5)CC3)C2)n1 (centres undefined)	4%	4	-3%	5%	22	2%
CCN1CCN(c2ncc3c(n2)CCN(Cc2sccc2C)C3)CC1	6%	x	23µM*	u	x	x
CCN(CC(=O)Nc1cccc(OC)c1)C(=O)c1cccc(S(=O)(=O)N2CCc3ccccc32)c1	0%	2	16µM*	23µM*	-13	-11%
c1ccc(CNc2ncnc3sc4c(c23)CCC4)nc1	-1%	27	15µM*	u	8	u
Cc1cc(C)c(C)c(S(=O)(=O)Nc2ccc3cn[nH]c3c2)c1C	0%	u	21µM*	u	6	-21%
Fc1ccccc1Cn1c2[n+](c3ccc(C(F)(F)F)cc31)CCCCC2	3%	-1	u	u	-7	u
